Results on one sequence are retold here after article PMC7862700, “An all-to-all approach to the identification of sequence-specific readers for epigenetic DNA modifications on cytosine”.

Common to all, as to test: DAPPL (digital affinity profiling via proximity ligation, sequencing); 10 mM Tris-HCl pH 7.5, 50 mM NaCl, 1 mM DTT, 4% glycerol, room temperature, 30 min; GST-TFs on glutathione beads, 16-mer random dsDNA library, 0.1% formaldehyde crosslink after washing; high values mean tight binding
In assay [1] the target is T1, FLI1 (Homo sapiens, UniProt Q01543 1-452).
T1 sequence: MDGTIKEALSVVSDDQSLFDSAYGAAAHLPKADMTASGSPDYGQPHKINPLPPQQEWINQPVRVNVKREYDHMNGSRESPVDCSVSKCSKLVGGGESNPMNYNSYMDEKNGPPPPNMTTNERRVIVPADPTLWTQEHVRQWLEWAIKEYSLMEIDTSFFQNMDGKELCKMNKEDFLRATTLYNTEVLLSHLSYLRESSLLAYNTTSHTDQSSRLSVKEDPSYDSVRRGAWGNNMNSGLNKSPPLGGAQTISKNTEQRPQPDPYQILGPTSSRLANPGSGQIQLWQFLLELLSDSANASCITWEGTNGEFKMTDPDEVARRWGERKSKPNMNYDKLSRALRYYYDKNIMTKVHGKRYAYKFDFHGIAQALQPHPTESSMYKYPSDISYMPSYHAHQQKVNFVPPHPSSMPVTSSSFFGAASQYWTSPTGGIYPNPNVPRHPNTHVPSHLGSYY
To be noted: protein: recombinant; tags: N-terminal GST; dsDNA, one strand shown. In a few lines:
(§1)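 Yeast served to express human transcription factors as GST fusions, which were then captured on glutathione beads and labelled with DNA barcodes. Pooled with a tag-only sample, they were incubated with 200 nmole of a 16-mer random double-stranded DNA library for 30 min at room temperature in Tris/NaCl/DTT/glycerol buffer, washed, crosslinked with 0.1% formaldehyde, ligated by proximity, amplified by PCR and sequenced. Dividing each hexamer's read frequency for a factor by its frequency for the tag-only sample gives the binding signal.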

Assay [2] addresses T2, ELK1 (Homo sapiens, UniProt P19419 1-428).
T2 sequence: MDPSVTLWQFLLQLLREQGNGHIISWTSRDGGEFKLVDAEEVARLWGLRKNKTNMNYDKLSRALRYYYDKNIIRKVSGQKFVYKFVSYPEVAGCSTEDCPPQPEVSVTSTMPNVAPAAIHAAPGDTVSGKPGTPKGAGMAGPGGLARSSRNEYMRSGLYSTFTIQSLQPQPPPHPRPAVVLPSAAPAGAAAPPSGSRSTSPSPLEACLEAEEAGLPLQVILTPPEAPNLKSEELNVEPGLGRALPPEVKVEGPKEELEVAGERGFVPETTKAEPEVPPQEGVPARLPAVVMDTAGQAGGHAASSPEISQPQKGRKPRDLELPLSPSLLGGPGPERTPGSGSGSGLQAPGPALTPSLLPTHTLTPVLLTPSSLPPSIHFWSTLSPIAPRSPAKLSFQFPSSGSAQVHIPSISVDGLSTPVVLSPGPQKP
To be noted: protein: recombinant; tags: N-terminal GST; dsDNA, one strand shown. In a few lines:
as §1

In assay [3] the target is T3, GABPA (Homo sapiens, UniProt Q06546 1-454).
T3 sequence: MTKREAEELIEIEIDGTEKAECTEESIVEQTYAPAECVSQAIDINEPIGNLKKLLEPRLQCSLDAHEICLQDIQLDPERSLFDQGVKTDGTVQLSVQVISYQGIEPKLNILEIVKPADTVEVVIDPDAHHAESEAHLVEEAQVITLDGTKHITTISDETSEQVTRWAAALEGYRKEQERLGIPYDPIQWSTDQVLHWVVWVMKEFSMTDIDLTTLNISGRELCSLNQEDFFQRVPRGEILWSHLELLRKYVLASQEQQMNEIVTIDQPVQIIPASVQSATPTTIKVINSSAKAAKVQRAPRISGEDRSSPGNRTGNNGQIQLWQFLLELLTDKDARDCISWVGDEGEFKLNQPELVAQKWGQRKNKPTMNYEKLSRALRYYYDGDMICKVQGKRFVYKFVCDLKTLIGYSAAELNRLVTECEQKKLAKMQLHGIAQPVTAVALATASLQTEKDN
To be noted: protein: recombinant; tags: N-terminal GST; dsDNA, one strand shown. In outline: as §1

Assay [4] has as its target T4, ERG (Homo sapiens, UniProt P11308 1-479).
T4 sequence: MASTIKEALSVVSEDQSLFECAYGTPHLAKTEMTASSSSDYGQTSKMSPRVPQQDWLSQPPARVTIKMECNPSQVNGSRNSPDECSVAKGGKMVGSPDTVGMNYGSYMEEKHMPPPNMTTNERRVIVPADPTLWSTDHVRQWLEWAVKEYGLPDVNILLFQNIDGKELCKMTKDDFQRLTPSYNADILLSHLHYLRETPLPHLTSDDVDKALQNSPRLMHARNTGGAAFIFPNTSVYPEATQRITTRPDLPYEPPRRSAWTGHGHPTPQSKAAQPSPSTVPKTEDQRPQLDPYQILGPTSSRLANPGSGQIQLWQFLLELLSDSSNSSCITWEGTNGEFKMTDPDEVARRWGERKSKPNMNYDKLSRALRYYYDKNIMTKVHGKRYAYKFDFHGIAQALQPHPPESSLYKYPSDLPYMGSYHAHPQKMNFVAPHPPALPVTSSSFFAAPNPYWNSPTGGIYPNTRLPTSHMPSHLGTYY
As to conditions: protein: recombinant; tags: N-terminal GST; dsDNA, one strand shown. In a few lines: as §1

The target of assay [5] is ELF1 (Homo sapiens, UniProt P32519 1-619). To be noted: protein: recombinant; tags: N-terminal GST; dsDNA, one strand shown. In outline: as §1
ELF1, sequence (P32519 whole entry): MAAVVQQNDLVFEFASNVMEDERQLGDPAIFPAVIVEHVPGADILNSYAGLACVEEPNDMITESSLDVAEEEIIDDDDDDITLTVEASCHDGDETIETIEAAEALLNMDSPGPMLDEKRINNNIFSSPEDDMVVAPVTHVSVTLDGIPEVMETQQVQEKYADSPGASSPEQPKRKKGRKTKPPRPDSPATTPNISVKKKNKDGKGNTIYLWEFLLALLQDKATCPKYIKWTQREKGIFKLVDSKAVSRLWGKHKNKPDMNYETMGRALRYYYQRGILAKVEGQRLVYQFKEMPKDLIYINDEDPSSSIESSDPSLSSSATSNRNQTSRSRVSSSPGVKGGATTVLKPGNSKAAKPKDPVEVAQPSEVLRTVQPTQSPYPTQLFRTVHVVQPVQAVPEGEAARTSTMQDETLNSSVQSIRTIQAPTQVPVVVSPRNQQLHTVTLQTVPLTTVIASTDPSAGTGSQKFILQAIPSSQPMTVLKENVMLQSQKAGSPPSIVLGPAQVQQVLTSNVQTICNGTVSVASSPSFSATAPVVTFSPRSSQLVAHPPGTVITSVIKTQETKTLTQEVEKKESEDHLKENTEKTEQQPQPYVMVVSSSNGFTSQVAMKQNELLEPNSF
Assay [6] addresses T5, EHF (Homo sapiens, UniProt Q9NZC4 1-300).
T5 sequence: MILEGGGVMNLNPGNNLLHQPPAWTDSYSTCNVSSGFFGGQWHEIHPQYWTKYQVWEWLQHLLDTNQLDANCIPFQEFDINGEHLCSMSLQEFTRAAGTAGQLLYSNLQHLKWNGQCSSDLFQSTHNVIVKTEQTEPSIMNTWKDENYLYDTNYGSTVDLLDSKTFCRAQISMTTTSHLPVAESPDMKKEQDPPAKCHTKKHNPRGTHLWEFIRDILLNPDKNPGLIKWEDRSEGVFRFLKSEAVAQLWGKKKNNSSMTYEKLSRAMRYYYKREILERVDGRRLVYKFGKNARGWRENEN
As to conditions: protein: recombinant; tags: N-terminal GST; dsDNA, one strand shown. In a few lines:
as §1

Assay [7] concerns the target SPI1 (Homo sapiens, UniProt P17947 1-270). As to conditions: protein: recombinant; tags: N-terminal GST; dsDNA, one strand shown. In outline:
as §1

Assay [8] concerns the target SPIB (Homo sapiens, UniProt Q01892 1-262). To be noted: protein: recombinant; tags: N-terminal GST; dsDNA, one strand shown. In a few lines: as §1
For assay [9], the target named is T6, FEV (Homo sapiens, UniProt Q99581 1-238).
T6 sequence: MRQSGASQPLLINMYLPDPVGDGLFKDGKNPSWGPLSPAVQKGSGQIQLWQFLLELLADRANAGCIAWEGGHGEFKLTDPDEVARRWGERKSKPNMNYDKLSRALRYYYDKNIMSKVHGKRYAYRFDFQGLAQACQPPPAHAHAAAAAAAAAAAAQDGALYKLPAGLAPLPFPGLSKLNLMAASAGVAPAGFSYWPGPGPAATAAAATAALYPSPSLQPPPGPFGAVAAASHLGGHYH
To be noted: protein: recombinant; tags: N-terminal GST; dsDNA, one strand shown. In outline: as §1

In assay [10] the target is ETV5 (Homo sapiens, UniProt P41161 1-510). As to conditions: protein: recombinant; tags: N-terminal GST; dsDNA, one strand shown. In outline: as §1
ETV5, sequence (P41161 whole entry): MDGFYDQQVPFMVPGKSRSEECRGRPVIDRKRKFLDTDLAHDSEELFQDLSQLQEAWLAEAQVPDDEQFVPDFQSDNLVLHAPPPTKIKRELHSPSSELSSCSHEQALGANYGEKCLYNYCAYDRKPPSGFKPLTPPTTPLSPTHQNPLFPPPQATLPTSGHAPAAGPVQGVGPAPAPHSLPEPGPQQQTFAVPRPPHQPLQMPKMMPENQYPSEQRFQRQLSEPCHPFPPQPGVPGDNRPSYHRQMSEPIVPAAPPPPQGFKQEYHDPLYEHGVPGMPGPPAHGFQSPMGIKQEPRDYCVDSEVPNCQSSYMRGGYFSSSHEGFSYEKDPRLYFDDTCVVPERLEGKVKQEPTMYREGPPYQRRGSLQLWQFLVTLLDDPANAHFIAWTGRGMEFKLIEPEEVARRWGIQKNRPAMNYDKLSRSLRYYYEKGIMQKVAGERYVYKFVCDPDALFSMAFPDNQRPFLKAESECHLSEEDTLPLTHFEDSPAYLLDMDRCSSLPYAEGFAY
Assay [11] concerns the target HSF1 (Homo sapiens, UniProt Q00613 1-529). As to conditions: protein: recombinant; tags: N-terminal GST; chain copies: 3; dsDNA, one strand shown. In outline:
as §1

The target in assay [12] is T7, SPIC (Homo sapiens, UniProt Q8N5J4 1-248).
T7 sequence: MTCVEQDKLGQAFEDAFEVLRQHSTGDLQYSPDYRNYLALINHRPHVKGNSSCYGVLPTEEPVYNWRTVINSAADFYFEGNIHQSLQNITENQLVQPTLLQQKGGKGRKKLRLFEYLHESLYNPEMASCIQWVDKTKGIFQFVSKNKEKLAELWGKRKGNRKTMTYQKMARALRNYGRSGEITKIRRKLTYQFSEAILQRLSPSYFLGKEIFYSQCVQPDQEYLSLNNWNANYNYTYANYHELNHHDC
As to conditions: protein: recombinant; tags: N-terminal GST; dsDNA, one strand shown. In outline:
as §1

The target in assay [13] is ELF4 (Homo sapiens, UniProt Q99607 1-663). To be noted: protein: recombinant; tags: N-terminal GST; dsDNA, one strand shown. In a few lines: as §1
ELF4, sequence (Q99607 whole entry): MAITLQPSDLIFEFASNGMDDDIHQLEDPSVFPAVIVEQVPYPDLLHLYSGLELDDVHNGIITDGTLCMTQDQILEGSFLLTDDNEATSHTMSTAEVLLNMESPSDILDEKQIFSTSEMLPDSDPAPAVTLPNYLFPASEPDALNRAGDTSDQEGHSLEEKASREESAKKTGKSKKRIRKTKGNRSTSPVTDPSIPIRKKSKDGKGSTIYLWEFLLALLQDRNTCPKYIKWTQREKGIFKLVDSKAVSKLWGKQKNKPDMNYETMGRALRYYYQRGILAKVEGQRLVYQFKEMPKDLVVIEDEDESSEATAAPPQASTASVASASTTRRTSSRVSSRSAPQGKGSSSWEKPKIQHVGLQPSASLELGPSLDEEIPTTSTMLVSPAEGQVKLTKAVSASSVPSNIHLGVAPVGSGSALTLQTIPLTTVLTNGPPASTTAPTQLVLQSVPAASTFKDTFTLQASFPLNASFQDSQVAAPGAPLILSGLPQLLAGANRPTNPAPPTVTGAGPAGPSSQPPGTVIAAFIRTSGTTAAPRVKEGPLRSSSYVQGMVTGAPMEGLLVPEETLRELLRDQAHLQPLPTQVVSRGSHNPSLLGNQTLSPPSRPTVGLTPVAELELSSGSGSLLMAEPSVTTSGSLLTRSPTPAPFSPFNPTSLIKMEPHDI
For assay [14], the target named is T8, ELK4 (Homo sapiens, UniProt P28324-2 1-405).
T8 sequence: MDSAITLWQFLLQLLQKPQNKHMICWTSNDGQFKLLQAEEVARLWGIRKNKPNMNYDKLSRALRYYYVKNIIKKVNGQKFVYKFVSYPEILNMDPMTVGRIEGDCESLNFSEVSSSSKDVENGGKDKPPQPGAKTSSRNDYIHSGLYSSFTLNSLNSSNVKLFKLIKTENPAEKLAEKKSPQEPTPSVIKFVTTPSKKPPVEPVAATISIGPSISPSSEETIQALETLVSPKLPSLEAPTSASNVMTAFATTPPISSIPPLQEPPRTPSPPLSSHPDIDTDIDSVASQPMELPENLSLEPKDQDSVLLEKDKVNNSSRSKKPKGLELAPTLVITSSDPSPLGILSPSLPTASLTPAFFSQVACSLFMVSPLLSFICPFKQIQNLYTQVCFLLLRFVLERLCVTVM
As to conditions: protein: recombinant; tags: N-terminal GST; dsDNA, one strand shown. In a few lines: as §1

Assay [15] addresses T9, ETV2 (Homo sapiens, UniProt O00321 1-342).
T9 sequence: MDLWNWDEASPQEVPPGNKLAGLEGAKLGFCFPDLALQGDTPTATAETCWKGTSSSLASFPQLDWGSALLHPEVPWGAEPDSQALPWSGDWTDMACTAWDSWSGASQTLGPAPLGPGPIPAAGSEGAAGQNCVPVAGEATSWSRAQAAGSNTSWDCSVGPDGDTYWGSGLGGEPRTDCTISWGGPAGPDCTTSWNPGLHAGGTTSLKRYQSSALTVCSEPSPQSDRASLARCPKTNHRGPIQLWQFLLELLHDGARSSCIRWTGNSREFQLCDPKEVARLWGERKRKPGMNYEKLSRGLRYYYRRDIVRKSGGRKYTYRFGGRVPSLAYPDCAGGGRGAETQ
To be noted: protein: recombinant; tags: N-terminal GST; dsDNA, one strand shown. In outline:
as §1

The target in assay [16] is ETV1 (Homo sapiens, UniProt P50549 1-477). To be noted: protein: recombinant; tags: N-terminal GST; dsDNA, one strand shown. In a few lines:
as §1

ETV1, sequence (P50549 whole entry): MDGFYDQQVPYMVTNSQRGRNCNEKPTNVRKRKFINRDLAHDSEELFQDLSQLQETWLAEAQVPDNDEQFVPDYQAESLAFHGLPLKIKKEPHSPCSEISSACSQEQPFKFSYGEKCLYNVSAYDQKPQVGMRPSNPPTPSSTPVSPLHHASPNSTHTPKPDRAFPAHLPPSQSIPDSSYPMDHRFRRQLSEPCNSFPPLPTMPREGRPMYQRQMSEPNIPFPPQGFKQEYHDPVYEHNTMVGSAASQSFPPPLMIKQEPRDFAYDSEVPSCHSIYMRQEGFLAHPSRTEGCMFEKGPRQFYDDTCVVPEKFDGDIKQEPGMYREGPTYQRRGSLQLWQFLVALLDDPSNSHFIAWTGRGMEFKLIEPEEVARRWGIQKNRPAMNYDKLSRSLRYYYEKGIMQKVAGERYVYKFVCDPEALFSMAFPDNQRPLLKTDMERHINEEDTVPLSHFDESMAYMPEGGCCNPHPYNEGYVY
SPIB, sequence (Q01892 whole entry): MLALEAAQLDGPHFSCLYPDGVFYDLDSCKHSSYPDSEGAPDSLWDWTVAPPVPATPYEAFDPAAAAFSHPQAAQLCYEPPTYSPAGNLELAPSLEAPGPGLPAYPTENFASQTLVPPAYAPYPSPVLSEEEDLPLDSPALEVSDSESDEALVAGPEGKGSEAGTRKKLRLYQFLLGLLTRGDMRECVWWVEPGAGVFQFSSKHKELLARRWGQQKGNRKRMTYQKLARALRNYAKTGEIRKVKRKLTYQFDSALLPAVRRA
HSF1, sequence (Q00613 whole entry): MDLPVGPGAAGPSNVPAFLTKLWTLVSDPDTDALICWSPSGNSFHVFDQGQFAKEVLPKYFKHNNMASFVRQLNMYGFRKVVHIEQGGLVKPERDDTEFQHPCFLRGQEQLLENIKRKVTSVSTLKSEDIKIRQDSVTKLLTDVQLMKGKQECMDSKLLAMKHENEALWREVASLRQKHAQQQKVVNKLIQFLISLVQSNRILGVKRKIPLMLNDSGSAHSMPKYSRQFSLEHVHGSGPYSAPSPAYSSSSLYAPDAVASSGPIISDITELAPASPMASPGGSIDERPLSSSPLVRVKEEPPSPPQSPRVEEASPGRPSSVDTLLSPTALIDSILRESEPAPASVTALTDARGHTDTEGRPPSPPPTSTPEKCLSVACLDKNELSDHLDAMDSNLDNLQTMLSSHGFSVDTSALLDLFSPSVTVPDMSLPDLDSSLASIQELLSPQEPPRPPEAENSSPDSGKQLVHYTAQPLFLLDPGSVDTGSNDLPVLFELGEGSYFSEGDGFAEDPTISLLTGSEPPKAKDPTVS

With CTGGAC, the binding signal in assay [1] was 1.16 fold enrichment (6-mer frequency, TF over GST control); in [2] it was 1.07 fold enrichment (6-mer frequency, TF over GST control); in assay [3], 1.17 fold enrichment (6-mer frequency, TF over GST control); in assay [4] it was 1.13 fold enrichment (6-mer frequency, TF over GST control); in assay [5], 1.12 fold enrichment (6-mer frequency, TF over GST control); in assay [6], 1.13 fold enrichment (6-mer frequency, TF over GST control). Moreover, the binding signal in assay [7] was 1.08 fold enrichment (6-mer frequency, TF over GST control); in [8] it was 1.05 fold enrichment (6-mer frequency, TF over GST control); in assay [9] it was 1.1 fold enrichment (6-mer frequency, TF over GST control); in [10], 1.18 fold enrichment (6-mer frequency, TF over GST control); in assay [11], 1.23 fold enrichment (6-mer frequency, TF over GST control); in assay [12], 1.1 fold enrichment (6-mer frequency, TF over GST control). In addition, the binding signal in assay [13] is 1.19 fold enrichment (6-mer frequency, TF over GST control); in assay [14], 1.11 fold enrichment (6-mer frequency, TF over GST control); in assay [15], 1.2 fold enrichment (6-mer frequency, TF over GST control); in assay [16] it was 1.09 fold enrichment (6-mer frequency, TF over GST control).
